From PubChem BioAssay (NCI)
Compounds without any hit were thinned out: in the full panel of roughly 83,000, 20% have a hit.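 For each line, cells grew in 96-well plates with the test compound present at a single concentration for 48 hours.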 The source made the active and inactive calls. How the source made its calls: active means growth percent below 10; inactive means the rest.

Test system: SNB-19 CNS
Test: NCI-60 one-dose screen, 48 h (100 = growth as untreated, 0 = no growth, -100 = all killed)
Conditions: 10 µM

Structure (SMILES)	growth
O=c1cn[nH]c2ccc(Br)cc12	106% (inactive)
Cc1c2cnccc2c(C)c2c1oc1ccccc12	73.1% (inactive)
COC(=O)C1OC1c1cc([N+](=O)[O-])ccc1OC (stereo unspecified)	110% (inactive)
CCc1ccc(C2=NN(c3ccc(S(C)(=O)=O)cc3)C(=O)CC2)cc1	51.5% (inactive)
COc1cc2c(cc1NC(=O)C(F)(F)F)-c1ccc(NC(=O)C(F)(F)F)cc1C2	86.4% (inactive)
Cc1ccc(S(=O)(=O)N/N=C2\CCCc3ccccc32)cc1	94.6% (inactive)
O=C(c1ccccc1)N(C(=O)c1ccccc1)N1CCCC1	107% (inactive)
CCOC(=O)C1C(C(=O)OCC)C2C(=O)C3C(C(=O)OCC)C(C(=O)OCC)C3C(=O)C12 (stereo unspecified)	96.4% (inactive)
COc1ccc(-c2nn(-c3cccc(Cl)c3)cc2-c2cc(-c3ccccc3)[nH]c(=O)c2C#N)cc1	45.2% (inactive)
CN(C)c1ncnc2c1nnn2C1OC(CO)C(O)C1O (stereo unspecified)	33.9% (inactive)
COc1ccccc1-n1c(-c2sc(NC(C)=O)nc2C)n[nH]c1=S	103% (inactive)
CC(C)(C)OC(=O)CC(S(=O)(=O)c1ccccc1)S(=O)(=O)c1ccccc1	95.2% (inactive)
O=C1/C(=C/c2cccc(F)c2)Cc2ccccc21	98.7% (inactive)
COc1ccc(/C(=N\N)C(=O)c2ccccc2)cc1 (tested in a mixture with another compound)	94% (inactive)
O=C(Nc1cc([N+](=O)[O-])c2[nH]c(=O)c3ccccc3c2c1)C(F)(F)F	87.1% (inactive)
N#CC1=CC2CN(Cc3ccccc3)C1C1C(=O)N(c3ccccc3)C(=O)C21 (stereo unspecified)	101% (inactive)
CCN(CCCNc1cc2c(c(N)c1S(=O)(=O)O)C(=O)c1ccccc1C2=O)c1ccccc1	95.1% (inactive)
O=C1NC(=O)c2c(CCCSc3nc4ccccc4c(=O)n3CCc3ccccc3)cccc21	94.8% (inactive)
COc1ccc(-c2nn(-c3cccc(Cl)c3)cc2-c2c(C#N)c(N)n(N)c(=O)c2C#N)cc1	64% (inactive)
Nc1nc(-c2cccnc2)nc2c1sc(=S)n2-c1ccccc1	95% (inactive)
CCOC(=O)C1=CSC2=NC3=C(CCC/C3=C\c3cc(OC)c(OC)c(OC)c3)C(c3cc(OC)c(OC)c(OC)c3)N12 (stereo unspecified)	85.1% (inactive)
CCOC(=O)C1=CSC2=NC3=C(CCC/C3=C\c3ccc(Cl)cc3)C(c3ccc(Cl)cc3)N12 (stereo unspecified)	81.3% (inactive)
O=C1CCn2c1c(O)c1ccccc1c2=O	110% (inactive)
Cc1ccc(-c2c3c(N)nc(-c4cccnc4)nc3nc3c2c(C)nn3-c2ccccc2)cc1	99.1% (inactive)
COc1ccc(-c2nn(-c3cccc(Cl)c3)cc2-c2c(C#N)c(=O)n3[nH]c(-c4ccccc4)nc3c2C#N)cc1	90.9% (inactive)
CCOC(=O)/C(=C(\C)N)C1CC(=O)NC1=O (stereo unspecified)	101% (inactive)

Test system: U251 CNS
Test: as above
Conditions: 10 µM

Structure (SMILES)	growth
Cc1c2c[n+](C(C)C)ccc2c(C)c2c1[nH]c1ccccc12	13.6% (inactive)
CC(C)C1=C(O)C2=C(C(=O)C1=O)[C@@]1(C)CCCC(C)(C)[C@@H]1CC2	50% (inactive)
Cn1c2ccccc2c2c3[nH][nH]c(=O)c3c3c4ccccc4[nH]c3c21	22.7% (inactive)
Nc1nc(-c2cccnc2)nc2c1sc(=S)n2-c1ccccc1	88.2% (inactive)

Test system: PC-3 prostate
Test: as above
Conditions: 10 µM

Structure (SMILES)	growth
NC1=CC(=O)C(=O)c2cccnc21	78.2% (inactive)
Cc1cn(-c2cc(F)cc(NC(=O)c3ccc(C)c(Nc4nccc(-c5cccnc5)n4)c3)c2)cn1	68.6% (inactive)
C/C(=C/CCC(C)[C@@H]1CC[C@]2(C)C3=C(CC[C@@]12C)[C@@]1(C)CCC(=O)C(C)(C)[C@@H]1CC3)C(=O)O (stereo partly specified)	-29.8% (active)
CCOC(=O)CN(c1sc(C)c(C)c1C(=O)OCC)S(=O)(=O)c1ccc(C)cc1	74.5% (inactive)
CN(C)CCC1(c2ccccc2)CCN(C)C1=O (stereo unspecified)	99.7% (inactive)
COc1ccc(/C(C#N)=C/c2ccccc2OC)cc1	55.6% (inactive)
COc1cc2c(cc1NC(=O)C(Cl)Cl)-c1ccc(NC(=O)C(Cl)Cl)cc1C2	18.8% (inactive)
COc1ccc(-c2nn(-c3cccc(Cl)c3)cc2-c2cc(-c3ccccc3)nc(N)n2)cc1	40% (inactive)
COc1ccc(C(=O)c2ccccc2CN2C(=O)c3ccccc3C2=O)cc1	89.6% (inactive)
COc1ccc(-c2nn(-c3cccc(Cl)c3)cc2-c2nc(N)[nH]c(=O)c2C#N)cc1	75.5% (inactive)
O=C1/C=C/[C@@H](O)[C@@H]2C[C@@H](O)C[C@H]2/C=C/CCC[C@H](C(F)(F)F)O1	25.1% (inactive)
O=c1cn[nH]c2ccc(Br)cc12	95.4% (inactive)
Cc1c2cnccc2c(C)c2c1oc1ccccc12	99.8% (inactive)
COC(=O)C1OC1c1cc([N+](=O)[O-])ccc1OC (stereo unspecified)	96% (inactive)
CCc1ccc(C2=NN(c3ccc(S(C)(=O)=O)cc3)C(=O)CC2)cc1	56.6% (inactive)
COc1cc2c(cc1NC(=O)C(F)(F)F)-c1ccc(NC(=O)C(F)(F)F)cc1C2	90.8% (inactive)
Cc1ccc(S(=O)(=O)N/N=C2\CCCc3ccccc32)cc1	90.3% (inactive)
O=C(c1ccccc1)N(C(=O)c1ccccc1)N1CCCC1	88.4% (inactive)

Structure (SMILES)	growth
CCOC(=O)C1C(C(=O)OCC)C2C(=O)C3C(C(=O)OCC)C(C(=O)OCC)C3C(=O)C12 (stereo unspecified)	97.6% (inactive)
COc1ccc(-c2nn(-c3cccc(Cl)c3)cc2-c2cc(-c3ccccc3)[nH]c(=O)c2C#N)cc1	71.6% (inactive)
CN(C)c1ncnc2c1nnn2C1OC(CO)C(O)C1O (stereo unspecified)	21.7% (inactive)
COc1ccccc1-n1c(-c2sc(NC(C)=O)nc2C)n[nH]c1=S	95.9% (inactive)
CC(C)(C)OC(=O)CC(S(=O)(=O)c1ccccc1)S(=O)(=O)c1ccccc1	101% (inactive)
O=C1/C(=C/c2cccc(F)c2)Cc2ccccc21	90% (inactive)
COc1ccc(/C(=N\N)C(=O)c2ccccc2)cc1 (tested in a mixture with another compound)	90.8% (inactive)
O=C(Nc1cc([N+](=O)[O-])c2[nH]c(=O)c3ccccc3c2c1)C(F)(F)F	94.4% (inactive)
N#CC1=CC2CN(Cc3ccccc3)C1C1C(=O)N(c3ccccc3)C(=O)C21 (stereo unspecified)	101% (inactive)
CCN(CCCNc1cc2c(c(N)c1S(=O)(=O)O)C(=O)c1ccccc1C2=O)c1ccccc1	87.1% (inactive)
O=C1NC(=O)c2c(CCCSc3nc4ccccc4c(=O)n3CCc3ccccc3)cccc21	88.9% (inactive)
COc1ccc(-c2nn(-c3cccc(Cl)c3)cc2-c2c(C#N)c(N)n(N)c(=O)c2C#N)cc1	54% (inactive)
CCOC(=O)C1=CSC2=NC3=C(CCC/C3=C\c3cc(OC)c(OC)c(OC)c3)C(c3cc(OC)c(OC)c(OC)c3)N12 (stereo unspecified)	77.1% (inactive)
CCOC(=O)C1=CSC2=NC3=C(CCC/C3=C\c3ccc(Cl)cc3)C(c3ccc(Cl)cc3)N12 (stereo unspecified)	101% (inactive)
O=C1CCn2c1c(O)c1ccccc1c2=O	100% (inactive)
Cc1ccc(-c2c3c(N)nc(-c4cccnc4)nc3nc3c2c(C)nn3-c2ccccc2)cc1	69.3% (inactive)
COc1ccc(-c2nn(-c3cccc(Cl)c3)cc2-c2c(C#N)c(=O)n3[nH]c(-c4ccccc4)nc3c2C#N)cc1	101% (inactive)
CCOC(=O)/C(=C(\C)N)C1CC(=O)NC1=O (stereo unspecified)	92.1% (inactive)
